Experimental data published in PubChem BioAssay (EPA / NIEHS).
Activity calls are given as the source filed them. How the source made its calls: active means hit-call score of the fitted dose curve at least 0.9, where 1 is the maximum; inactive means score below 0.9.

Columns and labels:
[1] = ATG_NFI_CIS: Attagene CIS-FACTORIAL HepG2 Assay for human Nuclear Factor I (NFI) (AID 2282989); details: HepG2 cis-regulatory reporter, NFI response element transcription; actives raise or lower the signal
Method in brief: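 Reporter transcription driven by endogenous transcription factors in HepG2 cells; 24 h treatment. Quantitation by labelled RT-PCR fragments on capillary electrophoresis, gain- or loss-of-signal relative to DMSO.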

[2] = biological target: Myc proto-oncogene protein (Homo sapiens) (UniProt P01106); assay: ATG_Myc_CIS: Attagene CIS-FACTORIAL HepG2 Assay for human Myelocytomatosis (Myc) Proto-Oncogene Transcription Factor (AID 2282990); details: HepG2, Attagene cis-reporter transcription factor activity; actives raise or lower the signal
Chain of Myc proto-oncogene protein (Homo sapiens) (P01106 whole entry, looked up): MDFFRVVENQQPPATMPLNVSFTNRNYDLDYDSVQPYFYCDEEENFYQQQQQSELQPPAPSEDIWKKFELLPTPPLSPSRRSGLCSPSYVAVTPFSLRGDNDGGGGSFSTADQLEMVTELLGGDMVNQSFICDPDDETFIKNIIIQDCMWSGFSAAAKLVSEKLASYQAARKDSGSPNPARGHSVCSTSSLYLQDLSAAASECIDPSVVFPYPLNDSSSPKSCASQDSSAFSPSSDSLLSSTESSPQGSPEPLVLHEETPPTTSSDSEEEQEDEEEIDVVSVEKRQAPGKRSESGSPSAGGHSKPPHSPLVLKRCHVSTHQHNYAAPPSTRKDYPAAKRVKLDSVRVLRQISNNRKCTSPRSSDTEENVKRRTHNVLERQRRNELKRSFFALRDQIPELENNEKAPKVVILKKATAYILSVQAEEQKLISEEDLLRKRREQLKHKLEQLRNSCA
Method in brief: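 Cells of the HepG2 human liver line bear multiple cis-driven reporter transcription units. Reporter mRNA after 24 h exposure is reverse-transcribed, amplified, labelled and resolved by capillary electrophoresis, with gain- or loss-of-signal fitting relative to DMSO.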

[3] = ATG_NF_kB_CIS: Attagene CIS-FACTORIAL HepG2 Assay for human Nuclear Factor Kappa B (NF-kB) (AID 2282991); details: HepG2 Attagene cis-factorial NF-kB reporter mRNA; actives raise or lower the signal
Method in brief: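 Endpoint from a 52-component multiplexed HepG2 reporter panel: cis-regulated transcription units transiently transfected, 24 h dosing, reporter mRNA quantified by RT-PCR and capillary electrophoresis, scored as increase or decrease against DMSO.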

[4] = ATG_NRF2_ARE_CIS: Attagene CIS-FACTORIAL HepG2 Assay for human Nuclear Factor Erythroid 2 Related Factor 2 (NFR2) response to Antioxidant Response Elements (ARE) (AID 2282992); details: HepG2 Attagene ARE/NRF2 reporter, transcription factor activity; actives raise or lower the signal;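 on AC50: reporter mRNA level measured by RT-PCR and capillary electrophoresis fluorescence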
Method in brief: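 Readout: reporter mRNA quantified by RT-PCR plus FAM-labelled primer extension, HpaI digestion and capillary electrophoresis, 24 h after dosing transfected HepG2 cells. Gain or loss of signal is fitted bidirectionally against DMSO baseline.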

[5] = ATG_Oct_MLP_CIS: Attagene CIS-FACTORIAL HepG2 Assay for human Octamer-Binding Transcription Factor (Oct) (AID 2282993); details: HepG2 Attagene cis-factorial Oct reporter, mRNA; actives raise or lower the signal
Method in brief: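 Transfected HepG2 cells, 24 h treatment. Reporter mRNA quantified by RT-PCR–capillary electrophoresis; bidirectional fitting against DMSO.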

[6] = biological target: Cellular tumor antigen p53 (Homo sapiens) (UniProt P04637); assay: ATG_p53_CIS: Attagene CIS-FACTORIAL HepG2 Assay for human p53 Transcription Factor (AID 2282994); details: HepG2 p53 cis-element reporter, Attagene mRNA; actives raise or lower the signal
Chain of Cellular tumor antigen p53 (Homo sapiens) (P04637 whole entry, looked up): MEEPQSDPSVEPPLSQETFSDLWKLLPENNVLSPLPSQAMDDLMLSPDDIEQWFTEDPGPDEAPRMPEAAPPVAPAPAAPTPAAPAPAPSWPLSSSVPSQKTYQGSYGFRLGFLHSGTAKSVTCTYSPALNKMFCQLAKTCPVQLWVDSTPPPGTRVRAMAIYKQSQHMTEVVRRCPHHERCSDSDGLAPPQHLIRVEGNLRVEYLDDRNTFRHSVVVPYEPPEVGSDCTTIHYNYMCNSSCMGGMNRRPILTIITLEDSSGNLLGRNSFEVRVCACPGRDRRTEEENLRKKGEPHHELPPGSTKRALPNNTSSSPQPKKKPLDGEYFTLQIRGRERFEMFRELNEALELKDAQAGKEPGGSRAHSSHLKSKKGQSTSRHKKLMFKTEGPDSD
Method in brief: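 Read-out: reporter mRNA by RT-PCR plus capillary electrophoresis with fluorescence detection. Human HepG2 liver cells carried transfected multi-reporter cis-element constructs, dosed 24 h. Gain or loss of signal fitted bidirectionally against DMSO control.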

[7] = BSK_3C_TissueFactor: BioMAP Diversity Plus: 3C Assay for Tissue Factor Biomarker Activity (AID 2282997); details: BioMAP 3C HUVEC, tissue factor biomarker readout; actives raise or lower the signal
Method in brief: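 After a 24 h chemical exposure of primary human umbilical vein endothelial cells, Tissue Factor levels were quantified by ELISA.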

[8] = BSK_3C_uPAR: BioMAP Diversity Plus: 3C Assay for Urokinase-type plasminogen activator receptor (uPAR) Biomarker Activity (AID 2282998); details: BioMAP 3C HUVEC, uPAR biomarker ELISA; actives raise or lower the signal
Method in brief: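 Readout: ELISA for surface uPAR. System: human umbilical vein endothelial primary cells, 24 h after chemical exposure. Analysis: bidirectional fit, DMSO baseline.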

[9] = BSK_3C_VCAM1: BioMAP Diversity Plus: 3C Assay for Vascular cell adhesion molecule 1 (VCAM1) Biomarker Activity (AID 2282999); details: BioMAP 3C HUVEC, VCAM1 ELISA, cytokine-stimulated; actives raise or lower the signal
Method in brief: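 Activity fitted in both directions relative to DMSO, with ELISA measurement of the surface marker on primary HUVEC (3C) at 24 h post-treatment; parallel SRB staining (0.1% SRB, TCA-fixed, 560 nm) flagged overt cytotoxicity.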

[10] = BSK_4H_Eotaxin3: BioMAP Diversity Plus: 4H Assay for Eotaxin 3 Biomarker Activity (AID 2283000); details: primary human endothelial cells (HUVEC); actives raise or lower the signal
Method in brief: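 Chemicals were added to human umbilical vein endothelium cultures, and Eotaxin-3 was quantified by ELISA at 24 h. Values were derived by bidirectional fitting with DMSO serving as negative control and activity baseline.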

Measured: AC50

C#CC(C)N(C)C(=O)Nc1ccc(Cl)cc1 (stereo not given)
active: [4] 48.4 µM
inactive: [1] | [2] | [3] | [5] | [6]

Clc1cc(Cl)c(-c2c(Cl)c(Cl)cc(Cl)c2Cl)cc1Cl
active: [4] 26.7 µM | [7] 10 µM | [8] 17.1 µM | [9] 12.9 µM | [10] 12.5 µM
inactive: [1] | [2] | [3] | [5] | [6]

CC(=O)O[C@@H]1C[C@@H]2CC[C@@]1(C)C2(C)C
inactive: [1] | [2] | [3] | [4] | [5] | [6]

N#Cc1cscn1
inactive: [1] | [2] | [3] | [4] | [5] | [6]

CC(C)CCCCCCc1ccc(OCCOCCO)cc1
inactive: [1] | [2] | [3] | [4] | [5] | [6]

C[C@@H]1CCN(C(=O)[C@H](CCCN=C(N)N)NS(=O)(=O)c2cccc3c2NC[C@H](C)C3)[C@@H](C(=O)O)C1
inactive: [1] | [2] | [3] | [4] | [5] | [6] | [7] | [8] | [9] | [10]

O=CN1CCOCC1
inactive: [1] | [2] | [3] | [4] | [5] | [6] | [7] | [8] | [9] | [10]

FC(F)(F)COCC(F)(F)F
inactive: [1] | [2] | [3] | [4] | [5] | [6]

CC(C)(C)CC(C)(C)c1ccc(OCCOCC[N+](C)(C)Cc2ccccc2)cc1
inactive: [1] | [2] | [3] | [5]
active: [4] 6.71 µM | [6] 8.35 µM | [7] 7.26 µM | [8] 5 µM | [9] 7.65 µM | [10] 7.69 µM

CCOCCOCCOCC
inactive: [1] | [2] | [3] | [4] | [5] | [6]

CN1C(=O)c2ccccc2C1=O
inactive: [1] | [2] | [3] | [4] | [5] | [6]

OCCCCC(O)CO (stereo not given)
inactive: [1] | [2] | [3] | [4] | [5] | [6]

CCCSc1ccc2nc(NC(=O)OC)[nH]c2c1
inactive: [1] | [2] | [3] | [4] | [5] | [6]

O=C(O)CNc1ccccc1
inactive: [1] | [2] | [3] | [4] | [5] | [6]

C[Si]1(C)O[Si](C)(C)O[Si](C)(C)O1
inactive: [1] | [2] | [3] | [4] | [5] | [6]

CC(=O)Nc1ccc(C(=O)CCl)cc1
inactive: [2] | [5] | [6]
active: [1] 8.18 µM | [3] 2.5 µM | [4] 0.41 µM | [7] 9.37 µM | [8] 9.48 µM | [9] 6.27 µM | [10] 6.53 µM

Cc1ccc(OC(=O)c2ccccc2O)cc1
active: [4] 51.2 µM
inactive: [1] | [2] | [3] | [5] | [6]

CCCCCCCCCCCC(=O)OC[C@@H](O)[C@H]1OC[C@H](O)[C@H]1O
inactive: [1] | [2] | [3] | [4] | [5] | [6]

CCCOC(=O)c1c(Cl)c(Cl)c(Cl)c(Cl)c1C(=O)OCCC
active: [1] 156 µM | [2] 100 µM | [4] 55.3 µM | [5] 148 µM
inactive: [3] | [6]

CCC(C)=O
inactive: [1] | [2] | [3] | [4] | [5] | [6]

CCc1ccc(O)c(OC)c1
inactive: [1] | [2] | [3] | [4] | [5] | [6]

O=[N+]([O-])c1cccc(Cl)c1
inactive: [1] | [2] | [3] | [4] | [5] | [6]

COC(CC(C)CCCC(C)(C)O)OC (stereo not given)
inactive: [1] | [2] | [3] | [4] | [5] | [6]

CCCCCC(C=O)=Cc1ccccc1
inactive: [1] | [2] | [3] | [5]
active: [4] 100 µM | [7] 31.7 µM | [8] 31.5 µM | [9] 33.1 µM | [10] 31 µM

CCCCCCC(CO)CCCC (stereo not given)
inactive: [1] | [2] | [3] | [5] | [6] | [7] | [8] | [9] | [10]

[Cl][Au]([Cl])[Cl]
active: [4] 0.156 µM
inactive: [1] | [2] | [5]

O=C1OC[C@H](Cc2cccc(O)c2)[C@H]1Cc1cccc(O)c1
inactive: [1] | [2] | [3] | [4] | [5] | [6] | [7] | [8] | [9] | [10]

CCOC(=O)C1OC1c1ccccc1 (stereo not given)
active: [3] 47 µM | [6] 64.4 µM
inactive: [1] | [2] | [5]
